# Screens (PubChem BioAssay)
# PglD DTNB: inhibitors of Campylobacter jejuni PglD acetyltransferase | purified PglD enzyme, DTNB colorimetric CoA detection | inhibition, % at 12.5 µM | 360,000 compounds, 0.098% hits | AID 602405; in the data active = inhibition above about 16%, passing the limit was not always enough; inconclusive = no clear call, values can overlap the other calls
# Rtt109 HAT inh: inhibitors of Candida albicans Rtt109/Vps75 histone acetyltransferase; Q5AAJ8; purified Rtt109/Vps75, ThioGlo CoA-SH fluorescence, 4 h; inhibition, % at 34.9 µM; 330,000 compounds, 0.16% hits; AID 540336;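 active = inhibition of at least 50% in every replicate; inconclusive = best replicate reaches 50% inhibition but some replicates fall short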
# Target sequence (Q5AAJ8 whole entry, looked up): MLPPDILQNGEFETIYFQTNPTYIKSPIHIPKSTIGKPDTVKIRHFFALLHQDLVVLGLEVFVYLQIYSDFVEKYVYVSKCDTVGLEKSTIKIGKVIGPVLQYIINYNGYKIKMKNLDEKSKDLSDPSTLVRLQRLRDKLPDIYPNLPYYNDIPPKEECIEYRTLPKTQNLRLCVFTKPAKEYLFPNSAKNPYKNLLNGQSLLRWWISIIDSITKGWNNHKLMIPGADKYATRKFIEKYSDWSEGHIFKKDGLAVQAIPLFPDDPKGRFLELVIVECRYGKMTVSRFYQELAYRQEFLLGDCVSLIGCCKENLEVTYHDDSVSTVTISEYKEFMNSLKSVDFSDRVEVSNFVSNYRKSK
# Glyco luc inh: N-linked glycosylation inhibition; D54 ERlucT glycosylation luciferase reporter, 24 h; percent of 100 nM tunicamycin response; reporter increase, % at 12.5 µM; 360,000 compounds, 0.23% hits; AID 588692;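 active = mean luciferase reporter signal, scaled so untreated is 0 and the glycosylation-blocking control 100, at or above a set limit in every replicate; inconclusive = mean reaches the limit but not every replicate does; inactive = mean below the limit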;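 note: luciferase carries N-glycosylation sites so blocking glycosylation raises the light; 0% = median of neutral control wells and 100% = median of 100 nM tunicamycin wells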
# DENV2 CPE: DENV2-induced cell death inhibition. DENV2-infected cells, cytopathic effect rescue, plate reader. 350,000 compounds, 1.7% hits. CPE inhibition, % at 9.99 µM; in the data active = CPE inhibition above about 20%, passing the limit was not always enough; inconclusive = no clear call, values can overlap the other calls; tested in BHK-21 cells;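 note: 0% = median of neutral control wells and 100% = median of positive control wells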
# An asterisk follows results filed as active; ? = inconclusive; . = no result shown; ! = a repeat was not active. The entries come from a sample that favours hits as a whole.
SMILES,PglD DTNB,Rtt109 HAT inh,Glyco luc inh,DENV2 CPE
CCn1nc(C(=O)OCC(=O)N(CCC#N)c2ccccc2)c2ccccc2c1=O,1,-2,1,75*
Cc1ccc(S(=O)(=O)N(C)C[C@H]2Oc3ccc(NC(=O)CCCCCC(=O)Nc4ccccc4N)cc3CC(=O)N([C@H](C)CO)C[C@@H]2C)cc1,2,.,.,5
COCC(=O)NC[C@@H]1[C@@H](c2ccc(-c3ccccc3)cc2)[C@H](CO)N1C(C)=O,3,.,.,41*
C[C@@H]1CN([C@@H](C)CO)C(=O)CCCn2nncc2CO[C@H]1CN(C)C(=O)Nc1ccccc1,0,.,.,31*
COCC(=O)Nc1ccc2c(c1)C(=O)N(C)C[C@@H](OC)[C@H](C)CN(Cc1cncnc1)[C@@H](C)CO2,-5,.,.,21*
CC(=O)N(C)C[C@H]1Oc2cc(C#Cc3cccc(F)c3)ccc2S(=O)(=O)N([C@@H](C)CO)C[C@H]1C,-1,.,.,0
CCC(=O)Nc1ccc2c(c1)C(=O)N(C)[C@@H]1CC[C@H](CC(=O)NC3CCCC3)O[C@@H]1CO2,-2,.,.,1
CC(=O)N1CC(=O)N2[C@H](C1)[C@H](c1ccc(C#CC(C)C)cc1)[C@@H]2CO,.,.,.,9
O=S(=O)(N/N=C\C=C\c1ccccc1)c1ccc(Br)cc1,2,0,-4,.
Cc1ccc(NCC(=O)N/N=C/c2cccc(Br)c2)cc1,-4,2,3,31*
COc1cc(/C=C/C(=O)OCC(=O)Nc2cc(S(=O)(=O)N3CCCCC3)ccc2C)ccc1O,.,10,2,22*
Cc1ccccc1-c1ccc([C@@H]2[C@@H](CO)N3CCCCN(CC4CC4)C[C@H]23)cc1,0,.,.,52*
C[C@@H]1CCCCO[C@H](CN(C)C(=O)Nc2ccc(C(F)(F)F)cc2)[C@H](C)CN([C@H](C)CO)C(=O)c2cc(NC(=O)c3ccncc3)ccc2O1,2,.,.,-1
CN(C(=O)c1cccc(NC(=O)Cc2ccc(NC(=O)C3CCN(C(=O)C4CC4)CC3)cc2)c1)C1CCCC1,-3,-8,2,47*
Cn1nc(C(C)(C)C)cc1N1C(=O)CCC1(C)C(=O)Nc1ccc2c(c1)OCCO2 (stereo not drawn),-6,.,4,24*
CC1CCN(C(=O)COC(=O)CNC(=O)c2ccccc2F)CC1,-3,-6,3,69*
CCC(=O)/C=C1/Sc2ccccc2N1CC,2,20,3,.
Nc1nc(CN2CCN(Cc3ccccc3)CC2)nc(Nc2ccc3c(c2)OCCO3)n1,.,20,47*,.
C[C@@H]1CN([C@@H](C)CO)S(=O)(=O)c2ccc(-c3ccc(C#N)cc3)cc2O[C@@H]1CN(C)C,0,.,.,7
O=C(c1ccccc1)N1C[C@@H]2[C@H](c3ccccc31)[C@H](CO)N2C(=O)c1cccc(F)c1,-5,.,.,26*
C=CCC1[C@H](C)[C@H]2[C@@H]3CC[C@@H](C3)[C@H]2CN1S(=O)(=O)c1ccc(C)cc1 (stereo partly drawn),3,0,-12,-6
O=C(NCCN1CCCCC1)[C@H]1N[C@H]2c3ccc(-c4ccc(F)cc4)c(=O)n3C[C@H]2[C@@H]1CO,5,.,.,-2
CCCNC(=O)C1(C)CCN(C(=O)Cc2ccc(OC)c(OC)c2)C1 (stereo not drawn),-10,.,3,3
COCCn1c(=N)c(C(=O)NCCc2ccccc2)cc2c(=O)n3cccc(C)c3nc21,.,-468,0,.
COc1cc2cc(CCCOC(=O)CCCC(=O)O)oc(=O)c2cc1OC,-2,0,1,38*
SMILES,PglD DTNB,Rtt109 HAT inh,Glyco luc inh,DENV2 CPE
Cc1cc(C)c(S(=O)(=O)N(C)CC(=O)N2CCCC2)c(C)c1,1,.,34*,10
O=C(CNc1cccc(S(=O)(=O)N2CCOCC2)c1)Nc1cccc(Br)c1,-4,1,-2,27*
COc1ccc(S(=O)(=O)Nc2ccc3c(c2)CC(=O)N([C@H](C)CO)C[C@@H](C)[C@@H](CN(C)Cc2ccncc2)O3)cc1,-1,.,.,-7
Cc1ccc(C(=O)NCCCNC(=O)COc2ccc(C)c(C)c2)cn1,1,55*,2,3
COc1ccc(/C=N/NC(=O)COc2ccc(Cl)cc2Cl)cc1Cn1nc(C)cc1C,.,54*,0,.
CN(c1ccccc1)c1ccc(/C=C/[N+](=O)[O-])cc1,.,-6,-20,0
Cc1ccc(C(=O)N/C(=C/c2ccco2)C(=O)NCCc2c[nH]c3ccccc23)cc1,.,16,45*,3
Cc1cccc(-c2ccc([C@@H]3[C@@H](CO)N4C(=O)CN(C(=O)c5cccnc5)C[C@H]34)cc2)c1,.,.,.,21*
C[C@@H]1CCCCO[C@@H](CN(C)S(=O)(=O)c2ccc(F)cc2)[C@@H](C)CN([C@@H](C)CO)C(=O)c2cc(NC(=O)c3ccncc3)ccc2O1,-2,.,.,1
CCCNC(=O)N1[C@@H]2CNC[C@H]1C2c1ccc(-c2cccc(C#N)c2)cc1 (stereo partly drawn),.,.,.,21*!
COc1cccc(-c2cnc3c(c2)C(=O)N([C@H](C)CO)C[C@H](C)[C@H](CN(C)C(C)=O)O3)c1,0,.,.,-3
C[C@@H]1CCCCO[C@@H](CN(C)C(=O)Nc2ccc3c(c2)OCO3)[C@H](C)CN([C@H](C)CO)C(=O)c2cc(NS(=O)(=O)c3ccc(Cl)cc3)ccc2O1,5,.,.,6
COCCNC(=O)c1ccc(CS(=O)(=O)c2c(Cl)cccc2Cl)o1,-1,-3,-6,58*
NC(=O)c1ccc2c(=O)n3c(-c4cc(Cl)c(N)c(Cl)c4)csc3nc2c1,-8,-24,29*,?
Cc1cccc(Oc2nccc(C(F)(F)F)c2C(=O)Nc2ccc(F)cc2F)c1,.,3,0,32*
CCC(=O)N1CC[C@@H]2[C@@H](CO)Nc3ccc(-c4ccc(OC)cc4)cc3[C@@H]21,-2,.,.,131*
CCC(=O)c1cn(CC(=O)Nc2cccc(C)c2)c2ccccc12,-3,5,0,69*
C[C@H](CO)N1C[C@H](C)[C@H](CN(C)Cc2cccnc2)Oc2ncc(C3=CCCCC3)cc2C1=O,7,.,.,1
CC[C@@]1(C(=O)OC)N[C@H](CN(C)C(=O)NC(C)C)[C@@H]2C(=O)N(Cc3ccccc3)C(=O)[C@@H]21,-5,3,0,7
CC(CN1CCN(Cc2ccccc2)CC1)c1ccccc1 (stereo not drawn),1,6,-2,-5
C[C@@H]1CCCCO[C@H](CN(C)Cc2ccc3c(c2)OCO3)[C@H](C)CN([C@H](C)CO)C(=O)c2cc(NC(=O)NC3CCCCC3)ccc2O1,1,.,.,-20
Cc1noc(C)c1S(=O)(=O)Nc1ccc2c(c1)C(=O)N([C@@H](C)CO)C[C@H](C)[C@H](CN(C)Cc1ccc3c(c1)OCO3)OCCCC[C@H](C)O2,4,.,.,46*
N#CC(=C(O)COC(=O)c1ccc2c(c1)OCCO2)c1nc2ccccc2[nH]1,.,7,-16,-3
COc1ccc(NC(=O)N2C[C@@H](O)COC[C@@H]3O[C@H](CC(=O)NC4Cc5ccccc5C4)CC[C@H]32)cc1,-3,.,.,100*
